Screening data: PubChem BioAssay, National Center for Advancing Translational Sciences (NCATS)
Sfp PPTase inh = qHTS Assay for Inhibitors of Bacillus subtilis Sfp phosphopantetheinyl transferase (PPTase); 4'-phosphopantetheinyl transferase ffp (Bacillus subtilis), Q9F4F7; Biochemical Sfp PPTase activity, qHTS; actives 3.5% (n = 310,000); AID 1490, 2009; Potency, µM, for the others: largest response in the series, negative = inhibition, most hits filed as inhibitors;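 also: the enzyme is Sfp with the accession as filed and its product quenches rhodamine fluorescence; 0% = enzyme reaction without inhibitor and -100% = no enzyme wells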
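Sfp 15 nM + cpd, 15 min RT; start w/ rhodamine-CoA 5 uM, BHQ-2-YbbR 12.5 uM (final); 50 mM Hepes pH 7.6, 10 mM MgCl2, 0.01% NP-40, 0.01% BSA; read 525/598 nm at 0 and 30 min.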
BAZ2B inh = qHTS Assay for Inhibitors of BAZ2B; Bromodomain adjacent to zinc finger domain protein 2B (Homo sapiens), Q9UIF8; AID 504333, 2011; actives 4.4% (n = 360,000); Potency, µM (titrated, usually from 114 µM), inactives show at the highest dose activity change, negative = inhibition, most hits filed as inhibitors; AlphaScreen BAZ2B-H3K14Ac peptide displacement; also: % is scaled to controls: 0 for no effect and ±100 for the full control effect; nearly all actives have a fitted effect of over 60% in size
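AlphaScreen displacement: compounds (up to 110uM) incubated 30 min at room temperature with a preformed 50 nM BAZ2B/50 nM biotinylated H3K14Ac peptide complex in PBS pH 7.4 with Tween-20. Donor and acceptor beads at 10 ug/mL final added, 20 min light-protected before reading.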
JMJD2A Tudor inh = qHTS Assay for Inhibitors of JMJD2A-Tudor Domain | AlphaScreen JMJD2A-Tudor / H3K4me3 peptide binding | Potency, µM (series often up to 114 µM), without a hit: at the highest dose activity change, negative = inhibition, most hits filed as inhibitors | actives 4.4% (n = 390,000) | AID 504339, 2011; also: % is scaled to controls: 0 for no effect and ±100 for the full control effect; nearly all actives have a fitted effect of over 50% in size
HP1b binding inh = HTS for Inhibitors of HP1-beta Chromodomain Interactions with Methylated Histone Tails | Chromobox protein homolog 1 (Homo sapiens), P83916 | AlphaScreen HP1-beta / biotin-H3K9me3 peptide binding | Potency, µM (titrated, usually from 114 µM), for the others: at the highest dose activity change, negative = inhibition, actives largely listed as inhibitors | actives 0.56% (n = 390,000) | AID 540317, 2011; also: nearly all actives have a fitted effect of over 70% in size
Target sequence (P83916 whole entry, looked up): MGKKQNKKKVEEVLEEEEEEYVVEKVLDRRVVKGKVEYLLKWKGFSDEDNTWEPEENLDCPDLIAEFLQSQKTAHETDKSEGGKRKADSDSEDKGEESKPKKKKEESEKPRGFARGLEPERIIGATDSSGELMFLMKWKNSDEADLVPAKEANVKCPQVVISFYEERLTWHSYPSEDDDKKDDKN
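HP1-beta protein (50 nM final) preincubated 30 min at room temperature with biotinylated H3(1-18)K9me3 peptide (50 nM) in PBS pH 7.4, 0.01% Tween-20, then compound added for 30 min. AlphaScreen streptavidin donor/nickel chelate acceptor beads (10 ug/mL final), 30 min dark, luminescence read.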
L3MBTL1 block = qHTS Assay for the Inhibitors of L3MBTL1. Lethal(3)malignant brain tumor-like protein 1 (Homo sapiens), Q9Y468. AlphaScreen L3MBTL1–H3K9me1 peptide binding. Potency, µM (series often up to 57.1 µM), without a hit: at the highest dose activity, negative = inhibition, actives largely listed as inhibitors. actives 0.66% (n = 230,000); also: % is scaled to controls: 0 for no effect and ±100 for the full control effect; nearly all actives have a fitted effect of over 60% in size
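First, the protein-peptide complex forms for 30 min at room temperature (L3MBTL1 50 nM, biotinylated H3K9me1 peptide 75 nM). Next, compounds are pin-transferred and incubated 30 min. Finally, AlphaScreen beads are added and read after 30 min.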
G9a inh = qHTS Assay for Inhibitors of Histone Lysine Methyltransferase G9a. Histone-lysine N-methyltransferase EHMT2 (Homo sapiens), Q96KQ7. G9a H3K9 monomethylation, AlphaScreen, 2 h. Potency, µM (top dose mostly 102 µM), for inactives: at the top dose activity, negative = inhibition, most hits filed as inhibitors. actives 8.8% (n = 350,000). AID 504332, 2011; also: % is scaled to controls: 0 for no effect and ±100 for the full control effect; nearly all actives have a fitted effect of over 75% in size
Target sequence (Q96KQ7 913-1193 limits assumed): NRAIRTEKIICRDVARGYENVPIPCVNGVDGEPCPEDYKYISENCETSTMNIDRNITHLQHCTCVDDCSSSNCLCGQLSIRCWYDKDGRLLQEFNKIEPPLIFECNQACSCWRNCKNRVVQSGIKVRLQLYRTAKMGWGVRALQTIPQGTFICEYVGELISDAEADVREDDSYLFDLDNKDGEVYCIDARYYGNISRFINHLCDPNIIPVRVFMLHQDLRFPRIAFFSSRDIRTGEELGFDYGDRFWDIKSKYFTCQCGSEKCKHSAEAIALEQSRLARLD
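G9a (20 nM) was preincubated 15 min with compound, then reacted 2 h at room temperature with 500 nM biotin-H3K9 peptide and 20 µM SAM. Monomethyl-H3K9 detected by AlphaScreen using anti-H3K9me1 antibody.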
The depositor's hits bear a star; ? = inconclusive; / = no result given; ! = not active in a repeat; [ ] = another dose, or the depositor's remark. A selection: hits, their analogues and other compounds. The true share with any hit is near 12%. Calls follow the shape of the dose curve; as a rule, active = well fitted curve in the direction sought with a large enough effect; inconclusive = small, poorly fitted or top-dose-only effect, or another doubt; inactive = no such curve, though single readings can be large; an effect the other way counts as inactive or inconclusive. Potency is read from the fitted curve at half-maximal effect.

SMILES	Sfp PPTase inh	BAZ2B inh	JMJD2A Tudor inh	HP1b binding inh	L3MBTL1 block	G9a inh
COc1cc2c(cc1OC)CN(Cc1cc(OC)c(O)c(OC)c1)CC2	3%	-11%	-3%	57%	0%	32µM*
CCOc1ccc(C(C)=O)cc1N1C(=O)C2C(C1=O)C1C=CC2C12CC2 (stereo not given)	7%	50µM*	-1%	29%	0%	-9%
O=C(COC(=O)c1ccccn1)c1ccc([N+](=O)[O-])cc1	?	11µM*	25µM*	29%	/	11µM*
CCOC(=O)c1ccc(NC(=O)c2cc3c(n(-c4ccc(C)cc4)c2=O)CC(C)(C)CC3=O)cc1	/	-1%	-17%	36%	/	?
CCOCCc1nn2c(=O)cc(COC(=O)c3ccccc3NC(=O)c3ccccc3F)nc2s1	/	0%	9%	37%	/	-4%[12.7 µM]
O=C(/C=C/Nc1cccc([N+](=O)[O-])c1)c1cccs1	-16%	-36%	5%	53%	/	40µM*
Cc1ccc(S(=O)(=O)N2c3ccccc3NC(=O)CC2C)cc1 (stereo not given)	7%	8%	-10%	20%	3%	20%[59 µM]
O=C(/C=C\C=C/c1ccc2c(c1)OCO2)N1CCCCC1	13%	/	/	/	/	18%[21.5 µM]
COc1ccc(Nc2ncc3c(n2)CCN(Cc2ccccc2C)C3)c(OC)c1	/	?	-32%	7%	/	?
Cn1c(-c2sc3cc(C(F)(F)F)cnc3c2-c2ccccn2)n[nH]c1=S	-19%	-16%	14µM*	23%	-2%	6.3µM*
FC(F)(F)c1ccc(/C=N/n2c(C3CCCCC3)n[nH]c2=S)cc1	-4%	-26%	?	7%	/	50µM*
COc1ccc(N(C(C)=O)S(=O)(=O)c2cccc3cccnc23)cc1	12%	0%	-11%	9%	-1%	-4%[59 µM]
CCSc1ncc(Cl)c(C(=O)Nc2nc3ccc(S(C)(=O)=O)cc3s2)n1	/	5%	-14%	45%	/	2%[59 µM]
CC(=O)c1cccc(NC(=S)Nc2ccc(F)cc2)c1	3%	6%	-15%	9%	-6%	50µM*
CC(C)(C)c1ccc(C(=O)NC(=S)N2CCOCC2)cc1	-16%	-27%	-24%	18%	/	-51%
O=C(CSc1nc(-c2ccccc2)nn1C(=O)c1ccccc1)Nc1cccc([N+](=O)[O-])c1	0%	56µM*	?	-1%	-4%	/
O=C(NNc1ncnc2c1cnn2-c1ccccc1)c1cccc(Cl)c1	/	19%	-21%	100%	/	?
CC(=O)Oc1ccc2c(=O)c(/C=N/c3cc(=O)[nH]c(=S)[nH]3)coc2c1	-23%	-24%	-20%	20%	-13%	35µM*
CCN(CC)c1ccc(NC(=O)c2cnc3ccccn3c2=O)c(C)c1	4%	?	45µM*	?	/	1.8µM*
Cc1nnc(NC(=O)c2ccccc2)s1	/	-2%	-19%	31%	/	-5%[59 µM]
O=C(/C=C/c1ccco1)N(Cc1cccc(F)c1)C1CCS(=O)(=O)C1 (stereo not given)	?	-26%	-24%	23%	/	40µM*
CCC1CCC2(CC1)NC(=O)N(CC(=O)NCc1ccccc1Cl)C2=O (stereo not given)	/	/	-7%	18%	2%	/
COc1ccc(N/C=C2\CCc3ccccc3C2=O)cc1	56µM*	14%	15%	54%	12%	2µM*
CC(/C=N/n1c(-c2ccncc2)n[nH]c1=S)=C\c1ccco1	-27%	?	5µM*	-5%	/	/
O=C(CCC1CCCNC1)c1ccccc1 (stereo not given)	-29%	3%	/	/	-2%	50µM*
SMILES	Sfp PPTase inh	BAZ2B inh	JMJD2A Tudor inh	HP1b binding inh	L3MBTL1 block	G9a inh
CC(C)NC(=O)CC(c1ccccc1)c1cc(Br)ccc1O (stereo not given)	100µM*	29%	-17%	6%	/	?
Cc1cc(C(=O)NCC(c2ccco2)N(C)C)ccc1[N+](=O)[O-] (stereo not given)	13%	-13%	-32%	-21%	/	-44%
O=C(COC(=O)c1ccc(C(F)(F)F)cc1)NC(=O)C1CCCCC1	/	/	-13%	32%	/	/
O=C(c1ccco1)N(Cc1cccc(F)c1)C1CCS(=O)(=O)C1 (stereo not given)	16%	56µM*	-13%	23%	/	-9%
CC(C)CN1C(=O)/C(=C/c2c(N3CCc4ccccc4C3)nc3ccccn3c2=O)SC1=S	4%	-38%	/	/	0%	35µM*
COc1ccc([S+](=O)([O-])N2CCN([S+](=O)([O-])c3ccc4c(c3)OCCO4)CC2)c(OC)c1	/	/	-25%	/	/	/
CCN(CC)c1ccc(NC(=O)CCS(=O)(=O)c2cc3c(cc2Cl)NC(=O)CO3)c(C)c1	/	-1%	-16%	37%	/	-5%[59 µM]
CC(C)(CNC(=O)c1ccc(-c2ccccc2Cl)o1)N1CCOCC1	/	-1%	-17%	16%	1%	-5%
Cc1nc2ccc(S(=O)(=O)N(C)CC(=O)NCc3ccc4c(c3)OCO4)cc2s1	19%	0%	-8%	5%	-9%	10%[2.33 µM]
O=C(NNC(=S)Nc1ccc(F)cc1)c1cccc([N+](=O)[O-])c1	5%	-4%	-20%	-4%	1%	45µM*
COCC(=O)N1CCC2(CC1)CN(c1ccccc1)C2	-15%	/	/	/	/	-2%[12.7 µM]
CCOC(=O)N1CCc2c(sc(N)c2C#N)C1	56µM*	-25%	-20%	20%	-7%	20µM*
O=C(N/C=C/c1ccco1)OCc1ccccc1	-13%	?	-31%	35%	-12%	50µM*
COc1ccc(N2CCN(C(=O)Cc3coc4ccc(C)cc34)CC2)cc1	/	40µM*	?	?	/	16µM*
CCCSc1nnc(NC(=O)Cc2coc3cc(C)ccc23)s1	/	2%	-13%	33%	/	-4%[59 µM]
Cc1ccc(Cn2c(SCC(=O)NCc3ccccc3Cl)nc3ccsc3c2=O)cc1	/	-10%	-16%	20%	/	-8%[59 µM]
CC(Sc1n[nH]c(-c2ccccc2)n1)C(=O)c1c(N)n(C)c(=O)n(C)c1=O (stereo not given)	/	4%	0%	31%	7%	50µM*
